HBB splice mod = qHTS Assay for Modulators of Hemoglobin Beta Chain Splicing | HBB splicing reporter cell assay, activation; EGFP reporter with mutant IVS2-654 intron; response scale: normalised to 500 nM splice-correcting PNA | Potency, µM (top dose mostly 46.1 µM), for the others: at the highest dose activation, most hits filed as activators | 65,000 tested, 0.06% active | AID 925, 2007; note: potency is the fitted concentration of half-maximal effect; 0% is about no effect
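Compounds were applied for 2 days to HeLa EGFP-654 cells, 500/well in Optimem with 2% FCS. The reporter's EGFP is disrupted by mis-splicing of beta-globin intron IVS2-654. Readout: summed well GFP fluorescence from 488 nm laser scanning; reference was 500 nM antisense […] 654 PNA.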
15-hLO-2 inh = qHTS Assay for Inhibitors of 15-hLO-2 (15-human lipoxygenase 2); Polyunsaturated fatty acid lipoxygenase ALOX15B (Homo sapiens), O15296; purified 15hLO-2, xylenol orange hydroperoxide absorbance; Potency, µM (titrated, usually from 57.1 µM), for inactives: top-dose activity change, negative = inhibition, usual class: inhibitors; 110,000 tested, 0.56% active; note: potency is the fitted concentration of half-maximal effect; % is set by controls: 0 for no effect and ±100 for the full control effect; nearly all actives have a fitted effect of over 60% in size
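Enzyme 50 nM, AA 45 uM, 25 mM Hepes pH 7.5 + 0.01% Triton X-100; cpd preinc 15 min RT, rxn 90 min RT; stop/detect with 200 uM XO + 300 uM Fe(II) in 50 mM H2SO4, 30 min; A573/A405.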
Ub-GFP proteasome = Ubiquitin-GFP Assay | Ubiquitin-GFP reporter cells, proteasome inhibition, GFP fluorescence; response scale: untreated = 0%, 10 µM MG-132 = 100% | 67,000 tested, under 10 active | Potency, µM (titrated, usually from 45.9 µM), without a hit: at the top dose activation (GFP accumulation), hits mostly activators; active = well fitted activation curve with a large enough effect, not every such curve was filed as active; inconclusive = small, poorly fitted or top-dose-only effect, or another doubt; inactive = no such curve, though single readings can be large or run the other way; note: potency is the fitted concentration of half-maximal effect
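Proteasome block read as GFP accumulation: ubiquitin(G76V)-GFP U2OS cells exposed to compound (2.9 nM–46 uM) for 4 hr at 37 C. Normalization used untreated cells as 0% and 10 uM MG-132 as 100%; concentration-response curves fitted.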
ALOX15 inhib = qHTS Assay for Inhibitors of 15-hLO (15-human lipoxygenase) | Potency, µM (top dose mostly 57.1 µM), for the others: at the top dose activity change, negative = inhibition, usual class: inhibitors | purified 15hLO-1, xylenol orange hydroperoxide absorbance | 74,000 tested, 1.4% active; note: potency is the fitted concentration of half-maximal effect; % is set by controls: 0 for no effect and ±100 for the full control effect; nearly all actives have a fitted effect of over 55% in size
Target sequence (P16050 whole entry, looked up): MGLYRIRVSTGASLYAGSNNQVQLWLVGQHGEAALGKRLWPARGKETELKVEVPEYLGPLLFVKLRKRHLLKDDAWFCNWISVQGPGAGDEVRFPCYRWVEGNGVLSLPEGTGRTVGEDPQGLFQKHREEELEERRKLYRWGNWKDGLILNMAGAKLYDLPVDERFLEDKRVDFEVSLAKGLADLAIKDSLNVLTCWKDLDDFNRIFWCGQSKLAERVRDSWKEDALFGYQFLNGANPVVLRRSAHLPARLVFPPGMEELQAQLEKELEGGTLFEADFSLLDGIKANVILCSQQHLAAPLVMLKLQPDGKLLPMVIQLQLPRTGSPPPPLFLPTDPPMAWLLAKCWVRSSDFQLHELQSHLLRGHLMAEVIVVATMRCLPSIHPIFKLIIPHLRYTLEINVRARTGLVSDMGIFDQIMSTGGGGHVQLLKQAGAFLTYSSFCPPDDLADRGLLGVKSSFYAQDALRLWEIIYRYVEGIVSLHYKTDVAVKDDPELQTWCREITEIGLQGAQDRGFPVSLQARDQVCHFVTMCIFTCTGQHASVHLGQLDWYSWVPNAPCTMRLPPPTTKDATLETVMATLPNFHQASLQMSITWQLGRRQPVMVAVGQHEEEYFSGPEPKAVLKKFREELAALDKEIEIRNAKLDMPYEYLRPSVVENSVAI
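Purified human 15hLO-1 (40 nM final) in 25 mM Hepes pH 7.5, 0.01% Triton X-100 was preincubated with compound 15 min at room temperature, then reacted 6 min with 50 uM arachidonic acid; hydroperoxide detected by Fe-XO, 573/405 nm absorbance ratio.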
GFP derepression = qHTS Assay for Epigenetic Modulators | 68,000 tested, 0.09% active | Potency, µM (top dose mostly 46.1 µM), for inactives: at the top dose GFP derepression (activation) | mouse C127i GFP locus derepression, cytometry, 30 h; note: % of control where 0% means no effect
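Murine C127i mammary cells carrying a silenced, stably integrated CMV-driven GFP reporter were treated with compound for 30 hours at 37 C. After PBS washes, GFP-positive cells were counted by laser-scanning microplate cytometry.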
Tau fil binding = qHTS Assay for Tau Filament Binding; Potency, µM (doses to about 57.1 µM), for inactives: top-dose activity change, negative = inhibition; 71,000 tested, 2% active; recombinant tau filaments, thioflavin S fluorescence, 15 h; filaments grown with octadecylsulfate alongside compound; Microtubule-associated protein tau (Homo sapiens), P10636;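 note: potency is the fitted concentration of half-maximal effect; % is set by controls: 0 for no effect and ±100 for the full control effect; actives lower thioflavin S fluorescence by blocking filaments or displacing dye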
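Tau 2 uM in ThS buffer dispensed; compound added; 60 uM ODS added (finals 1 uM tau, 30 uM ODS); 15 h 37 C; fluor ex450/em510.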
Numbers without * were called inactive; i = inactive; ? = inconclusive; · = no result given; ! = not active in a repeat; [ ] = another dose, or the depositor's remark. Rows were chosen to be rich in hits. Some 2.3% of all compounds tested hit in one or more screens of this group. Unless noted, calls come from the whole dose curve; as a rule, active = well fitted curve in the direction sought with a large enough effect; inconclusive = small, poorly fitted or top-dose-only effect, or another doubt; inactive = no such curve, though single readings can be large; an effect the other way counts as inactive or inconclusive.

SMILES	HBB splice mod	15-hLO-2 inh	Ub-GFP proteasome	ALOX15 inhib	GFP derepression	Tau fil binding
CCn1c(=O)c(C(=O)CN2CCCc3ccccc32)c(N)n(Cc2ccccc2)c1=O	0%[57.5 µM]	3%	2%	-26%	-2%	25µM*
Oc1ccc(CNCc2ccccc2)c2cccnc12	2%[9.22 µM]	38%[11.4 µM]	-3%[9.17 µM]	46%[11.4 µM]	?	-27%[11.4 µM]
CCN(CC)c1ccc(NS(=O)(=O)c2ccc3c(c2)oc(=O)n3C)c(C)c1	-1%	-7%	10%	20µM*	-5%	-19%
O=C(Nc1cccc(F)c1)N1CC[C@@]2(CCCNC2)C1	5%	1%	-17%	1%	-2%[9.22 µM]	6%
CC(=O)Nc1ccc(N2CCN(C(=O)c3cccs3)CC2)cc1	·	-5%	6%	6%	1%	-10%
O=S(=O)(c1cccc2nsnc12)N1CCc2ccccc2C1	0%[0.369 µM]	8%	·	-4%	-2%	20µM*
CC1(C)Cc2[nH]c(=S)c(C#N)cc2CO1	·	16µM*	·	·	-3%[20.6 µM]	·
O=C(CSC1=NCCN1)c1ccccc1	3%[9.22 µM]	-6%[11.4 µM]	7%[9.17 µM]	-2%[11.4 µM]	-7%[9.22 µM]	11%[11.4 µM]
Cn1c(SCC(=O)c2cc3ccccc3o2)nnc1-c1ccccc1	1%	-6%	-4%	-3%	·	4%
O=C(Cn1sc2ccccc2c1=O)NC12CC3CC(CC(C3)C1)C2	·	0.79µM*	·	·	·	·
O=C(NCCO)c1ccc(-n2c(=O)c(=O)[nH]c3ccccc32)cc1	·	·	·	4%	·	·
NC(N)=N[C@H](CCC(=O)O)C(=O)O	1%	3%	5%	7%	0%	16%
CC(=O)C1=C(O)C=C(c2ccco2)CC1c1ccco1 (centres undefined)	0%	-9%	4%	?	10%	20µM*
O=C(Sc1nnc(-c2ccccc2)o1)N1c2ccccc2Sc2ccccc21	1%[0.0738 µM]	·	-5%[9.17 µM]	2.5µM*	0%	-22%[11.4 µM]
O=C(CSc1nnc(Cc2ccccc2)o1)NCc1ccco1	3%[1.84 µM]	-4%	0%	8%	0%	-7%
COC(=O)CCc1c(C)c(C(=O)c2ccco2)c2ccccn12	-9%	-18%	-2%	7.9µM*	0%	52%
N#CC1=C(N)C(C#N)(C#N)C(c2cccnc2)C2CCCC=C12 (centres undefined)	0%	-7%	4%	25µM*	5%	i
CCOC(=O)CCN1CCN(C(=O)c2ccc(-n3c(=O)c(=O)[nH]c4ccccc43)cc2)CC1	·	·	·	13µM*	·	·
CC(C)CNC(=O)O	0%[9.22 µM]	-2%[11.4 µM]	4%[9.17 µM]	2%[11.4 µM]	10%[9.22 µM]	-3%[11.4 µM]
COC(=O)CCCCC(=O)C1C(=O)CC(C)(C)C(C(=O)OC)C1=O (centres undefined)	-1%	3%	?	0%	2%	-1%
CC(C)c1cccc2nc3c(c([Si](C)(C)C)c12)Cn1c-3cccc1=O	0%	-17%	·	·	·	32µM*
Clc1ccccc1-c1ccc2ncnc(NCCN3CCOCC3)c2c1	0%	55%	2%	-2%	-5%[9.22 µM]	2%
COc1cccc(-c2nccc(NCc3cccc(C)c3)n2)c1	-1%	32%	-5%	2%	0%[9.22 µM]	2%
O=C(NC12CC3CC(CC(C3)C1)C2)c1cc2nc(-c3ccco3)cc(C(F)(F)F)n2n1	·	-2%	2%	-9%	0%	13µM*
CCCCCCCC/C=C\CCCCCCCC(=O)NCc1ccc(O)c(OC)c1	·	-9%	0%	3%[25.6 µM]	0%	40µM*
SMILES	HBB splice mod	15-hLO-2 inh	Ub-GFP proteasome	ALOX15 inhib	GFP derepression	Tau fil binding
O=C(CCCCn1c(=O)[nH]c2ccccc2c1=O)NC1CCN(Cc2ccccc2)CC1	0%	·	0%	7%	·	2%
CC[C@@H]1C(c2cccc(C)c2)=NN(c2ccc(Br)cc2)[C@H]1C(=O)N1CCOC1=O	·	-6%[0.0915 µM]	·	·	·	·
Nc1ncnc2c1ncn2[C@H]1O[C@@H](C(=O)OCCO)[C@@H](O)[C@H]1O	3%[9.22 µM]	-5%[11.4 µM]	-5%[9.17 µM]	4%[11.4 µM]	-4%[9.22 µM]	15%[11.4 µM]
CN1CCc2c(sc3c2C(=O)NC(c2cn(Cc4ccccc4)c4ccccc24)N3)C1 (centres undefined)	5%[0.369 µM]	66%	·	3.2µM*	-2%	?
CCCc1cc(C(N)=O)c(NC(=O)C2CCCO2)s1 (centres undefined)	-1%	-21%	3%	25µM*	2%	25%
O=C(c1cc2nc3c(c(C(F)(F)F)n2n1)CCc1ccccc1-3)N1CCN2CCCC2C1 (centres undefined)	1%	·	27%	-8%	-2%	13µM*
C=CCn1c(=N)c(C(=O)NCCCOC)cc2c(=O)n3cccc(C)c3nc21	-3%	-11%	-5%	1.3µM*	9%	i
COC(=O)[C@@H]1C[C@H]1[C@@H](N)c1ccccc1	2%	17%	·	·	·	-10%
Cc1cc(O)c2c(c1O)C(=O)c1c(O)cc(C)c(O)c1C2=O	·	15%	·	-17%	·	·
Cc1nc2nc(-c3ccco3)nn2c(C)c1Cl	-4%	-4%	-2%	2%	3%	-18%
Cc1ccc(Cn2c(=N)c(C(=O)NCc3ccco3)cc3c(=O)n4ccccc4nc32)cc1	·	·	-7%	-27%	16%	3.2µM*
CCc1ccc(C(=O)NC(C(=O)O)C(C)C)cc1 (centres undefined)	·	-4%	·	·	·	·
COc1ccc(C2C(C(C)=O)=C(C)N=c3s/c(=C\c4ccc5c(c4)OCO5)c(=O)n32)c(OC)c1 (centres undefined)	-1%[9.22 µM]	·	15%	-5%	-2%	4µM*
O=C(C[n+]1ccc2ccccc2c1)c1ccc2ccc3ccccc3c2c1	2%[9.22 µM]	-2%[11.4 µM]	-3%[9.17 µM]	16%[11.4 µM]	-1%[9.22 µM]	2µM*
NC(=O)CSc1nc2scc(-c3ccco3)c2c(=O)n1-c1ccccc1	0%[57.5 µM]	-22%	-3%	-9%	0%	-2%
CC(C)[C@@H]1OC(=O)C=CC=CC=CC=CC=CC[C@@H](O)[C@H](C)[C@@H](O)C[C@H](O)C[C@H](O)C[C@H](O)C[C@H](O)C[C@H](O)C[C@H](O)C=C[C@@H]1C	1%[9.22 µM]	·	2%[9.17 µM]	·	7%[9.22 µM]	16%[11.4 µM]
CC(Oc1ccc(Cl)cc1Cl)C(=O)NC1=NN(c2ccccc2)C(=O)C1 (centres undefined)	·	7.9µM*	·	·	·	·
COc1ccccc1N1CCN(C/C=C/c2ccc(N(C)C)cc2)CC1	-1%[9.22 µM]	38%	-4%	25µM*	-2%	?
COc1ccc(C2CC(=O)N3CN(c4ccccc4F)CSC3=C2C#N)cc1OC (centres undefined)	0%	?	12%	0.32µM*	5%	8%
CN1CCc2c(sc3c2C(=O)NC(c2ccco2)N3)C1 (centres undefined)	3%[1.84 µM]	29%	-1%	?	-4%	i
N#CC1=C(N)SC(N)=C(C#N)C1c1ccc(C(F)(F)F)cc1	·	13µM*	7%	?	2%	-25%
